# RECQ1 inh-1 = blocks DNA unwinding by human RECQ1; RECQ1 DNA unwinding, red fluorescence kinetic read; P46063; 240,000 compounds, 0.54% hits; Potency, µM (highest dose often 57.3 µM), inactives show at the top dose activity, negative = inhibition, actives largely listed as inhibitors;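 also: potency is read from the fitted curve at half-maximal effect; plate controls were vehicle for no effect and no enzyme for full effect; nearly all actives have a fitted effect of over 30% in size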
#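 50 nM RECQ1T1 preincubated 15 min with compound in Tris pH 8.0 buffer with MgCl2, DTT, Tween-20 and 2.5 ug/ml poly(dI-dC); started with 200 nM TAMRA/BHQ-2 forked duplex and 2 mM ATP. Unwinding read as fluorescence (525/598 nm), two reads 2 h apart.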
# GCN5L2 inh-1 = inhibitors of human GCN5L2 histone acetyltransferase; AID 504327; Potency, µM (highest dose often 58.9 µM), for inactives: top-dose activity change, negative = inhibition, most hits filed as inhibitors; GCN5L2 HAT assay, ThioGlo1 CoA-SH fluorescence; 390,000 compounds, 0.21% hits; Q92830; also: potency is read from the fitted curve at half-maximal effect; % is scaled to controls: 0 for no effect and ±100 for the full control effect
# Target sequence (Q92830 whole entry, looked up): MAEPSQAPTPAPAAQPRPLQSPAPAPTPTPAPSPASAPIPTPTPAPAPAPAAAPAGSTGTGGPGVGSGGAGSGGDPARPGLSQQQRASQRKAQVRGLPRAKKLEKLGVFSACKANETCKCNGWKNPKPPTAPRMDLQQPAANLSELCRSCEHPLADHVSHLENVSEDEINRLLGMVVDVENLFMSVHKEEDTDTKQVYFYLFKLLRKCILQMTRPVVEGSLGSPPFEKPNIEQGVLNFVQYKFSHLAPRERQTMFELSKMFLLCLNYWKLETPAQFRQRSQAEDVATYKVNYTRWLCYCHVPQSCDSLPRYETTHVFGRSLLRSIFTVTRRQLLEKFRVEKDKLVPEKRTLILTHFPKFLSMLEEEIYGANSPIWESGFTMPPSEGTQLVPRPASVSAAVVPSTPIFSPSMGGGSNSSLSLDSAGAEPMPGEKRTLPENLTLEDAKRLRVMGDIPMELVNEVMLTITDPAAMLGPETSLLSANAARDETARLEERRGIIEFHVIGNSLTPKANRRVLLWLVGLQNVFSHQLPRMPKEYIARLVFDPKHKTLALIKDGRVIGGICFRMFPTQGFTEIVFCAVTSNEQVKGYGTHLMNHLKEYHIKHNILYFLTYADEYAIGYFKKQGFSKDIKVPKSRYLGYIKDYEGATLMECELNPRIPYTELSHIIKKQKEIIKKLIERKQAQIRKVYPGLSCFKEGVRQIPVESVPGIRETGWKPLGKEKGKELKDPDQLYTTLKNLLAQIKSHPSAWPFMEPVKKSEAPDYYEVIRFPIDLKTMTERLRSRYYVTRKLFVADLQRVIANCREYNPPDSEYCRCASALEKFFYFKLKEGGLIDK
#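 Enzyme at 20nM final was mixed with library compounds for 15 min at room temperature. Peptide H3(1-25) at 75uM, acetyl-CoA at 70uM and ThioGlo1 at 50uM were then added. Plates were read immediately and after 20 min (Ex340nm/Em540nm).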
# TDP1 inh = TDP1 (human) enzyme inhibition; Q9NUW8; recombinant TDP1, AlphaScreen DNA substrate cleavage; Potency, µM (doses to about 130 µM), without a hit: top-dose activity change, negative = inhibition, usual class: inhibitors; 350,000 compounds, 0.28% hits; also: potency is read from the fitted curve at half-maximal effect; % is scaled to controls: 0 for no effect and ±100 for the full control effect; nearly all actives have a fitted effect of over 40% in size
#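 E. coli-derived human Tdp1, 1 nM final. Cpd preinc 15 min RT; substrate 15 nM final, 5 min RT; AS bead mix 10 ug/ml final, 10 min RT. Signal loss = tyrosine-FITC cleavage. No-enzyme wells = max signal.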
# APEX1 inh = inhibitors of human APE1 endonuclease. recombinant APE1, TAMRA/BHQ-2 abasic DNA cleavage fluorescence. Potency, µM (doses to about 65.8 µM), for the others: at the top dose activity change, negative = inhibition, most hits filed as inhibitors. 350,000 compounds, 0.35% hits. AID 2517;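 also: potency is read from the fitted curve at half-maximal effect; plate controls were vehicle for no effect and reference inhibitor for full effect; nearly all actives have a fitted effect of over 55% in size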
#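 Enzyme (0.75 nM final) and test compound are incubated 15 min at room temperature before adding 50 nM quenched THF abasic-site duplex. Cleavage dequenches TAMRA, followed at 525/598 nm over three reads one minute apart.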
# JMJD2E inh = inhibitors of human JMJD2E histone demethylase; JMJD2E catalytic domain, FDH-coupled NADH fluorescence (FDH is formaldehyde dehydrogenase); Potency, µM (doses to about 57.1 µM), for inactives: at the top dose activity change, negative = inhibition, most hits filed as inhibitors; 230,000 compounds, 1.6% hits; AID 2147; active = well fitted inhibition curve with a large enough effect, not every such curve was filed as active; inconclusive = small, poorly fitted or top-dose-only effect, or another doubt; inactive = no such curve, though single readings can be large or run the other way;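 also: potency is read from the fitted curve at half-maximal effect; 0% = wells with enzyme and -100% = buffer wells without enzyme; nearly all actives have a fitted effect of over 50% in size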
# BLM inh-1 = Bloom syndrome helicase (human) inhibition. P54132. recombinant BLM DNA unwinding, fluorescence dequenching. Potency, µM (top dose mostly 56.1 µM), for inactives: top-dose activity change, negative = inhibition, actives largely listed as inhibitors. 350,000 compounds, 0.2% hits;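 also: potency is read from the fitted curve at half-maximal effect; plate controls were vehicle for no effect and no enzyme for full effect; nearly all actives have a fitted effect of over 35% in size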
# BLM inh-2 = confirmation of inhibitors of human Bloom syndrome helicase BLM; Potency, µM, for inactives: max response, negative = inhibition, most hits filed as inhibitors; shares compounds with BLM inh-1; 220 compounds, 40% hits; BLM DNA unwinding, fluorescence quenching, biochemical;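 also: strand separation dequenches TAMRA so unwinding raises red fluorescence; potency is read from the fitted curve at half-maximal effect; series mostly up to about 69 µM; % is scaled to controls: 0 for no effect and ±100 for the full control effect; nearly all actives have a fitted effect of over 45% in size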
# RECQ1 inh conf = confirmation of human RECQ1 helicase inhibitors. shares compounds with RECQ1 inh-1. RECQ1 helicase DNA unwinding, fluorescence. 610 compounds, 28% hits. Potency, µM (series often up to 229 µM), for inactives: top-dose activity change, negative = inhibition, hits mostly inhibitors; also: potency is read from the fitted curve at half-maximal effect; % is scaled to controls: 0 for no effect and ±100 for the full control effect; nearly all actives have a fitted effect of over 45% in size
# RECQ1 ADP FP = counter-screen for RECQ1 inhibitors: ADP displacement | shares compounds with RECQ1 inh-1 | ADP fluorescence polarization displacement counterscreen | Potency, µM (top dose mostly 228 µM), inactives show at the highest dose activity change, negative = inhibition, usual class: inhibitors | 530 compounds, 27% hits | AID 2711; also: potency is read from the fitted curve at half-maximal effect; % is scaled to controls: 0 for no effect and ±100 for the full control effect; nearly all actives have a fitted effect of over 45% in size
# RECQ1 inh-2 = confirmation of human RECQ1 helicase inhibitors. AID 504841. Potency, µM (top dose mostly 119 µM), for the others: at the highest dose activity, negative = inhibition, actives largely listed as inhibitors. shares compounds with RECQ1 inh-1. recombinant RECQ1 DNA unwinding, red fluorescence. 1,100 compounds, 15% hits; also: potency is read from the fitted curve at half-maximal effect; % is scaled to controls: 0 for no effect and ±100 for the full control effect; nearly all actives have a fitted effect of over 50% in size
# GCN5L2 inh-2 = confirmation of human GCN5L2 histone acetyltransferase inhibitors | shares compounds with GCN5L2 inh-1 | GCN5L2 HAT, ThioGlo1 CoA fluorescence, 20 min | Potency, µM, usual class: inhibitors | 140 compounds, 70% hits | AID 588347
# The depositor's hits bear a star; i = inactive; ? = inconclusive; . = no result given; ! = not active in a repeat; [ ] = another dose, or the depositor's remark. The entries come from a sample that favours hits as a whole. Unless noted, calls follow the shape of the dose curve; as a rule, active = well fitted curve in the direction sought with a large enough effect; inconclusive = small, poorly fitted or top-dose-only effect, or another doubt; inactive = no such curve, though single readings can be large; an effect the other way counts as inactive or inconclusive.
SMILES,RECQ1 inh-1,GCN5L2 inh-1,TDP1 inh,APEX1 inh,JMJD2E inh,BLM inh-1,BLM inh-2,RECQ1 inh conf,RECQ1 inh-2,others
O=C(Nc1nc2nccc(-c3ccccc3)n2n1)c1ccc(F)cc1,-3%,-2%,3%,4%,-10%,1%,.,.,.,
COc1ccc(-c2csc(NC(=O)CSc3nc(C)nc4sc(C(=O)O)c(C)c34)n2)cc1,-18%,-3%,-9%,-2%,-11%,32µM*,32µM*,.,.,
O=C1Nc2ccc(I)cc2/C1=C/c1cc(Br)c(O)c(Br)c1,25µM*!,22µM*,17%[56.1 µM],0%,2%,?,96µM*,.,.,
Oc1ccc2c(c1)OCO2,-3%,.,4%,1%,.,.,.,.,.,
COc1ccc(S(=O)(=O)/N=C2/NC(=O)/C(=C/c3ccco3)S2)cc1,?,-6%,?,?,?,5%,.,.,-27%,
COc1ccc(Nc2nnc(-c3ccc(O)cc3)c3ccccc23)cc1C(N)=O,?,-19%,6%,1%,-4%,-11%,.,.,-13%,
COC1=C(Nc2ccc(C)cc2)C(=O)c2ccccc2C1=O,?,0%,11%,?,14µM*,-7%,.,.,-14%,
Cc1ccc(NC(=S)NNc2ccc([N+](=O)[O-])cc2S(=O)(=O)Nc2ccccc2C(=O)O)cc1C,1%,?,-6%,4%,?,-1%,.,.,.,
CN(c1ccccc1)c1ccc(/C=C(\CCC(=O)O)c2nc3ccccc3s2)cc1[N+](=O)[O-],?,?,6%,?,-6%,22µM*,36µM*,.,13µM*,GCN5L2 inh-2=20*
O=C(CSc1nc2ccccc2n1CCc1ccccc1)c1ccc(O)c(O)c1,7.1µM*,?,.,0.89µM*,22µM*,11µM*,19µM*,45µM*,?,
C[C@@H](Nc1nc(Cl)nc2nc[nH]c12)c1ccccc1,.,.,1%,.,.,.,.,.,.,
O=C(CSc1nc2scc(-c3ccco3)c2c(=O)n1-c1ccccc1)NCC1CCCO1 (stereo unspecified),?,?,-4%,?,-2%,14µM*,?,.,?,
O=C(COC(=O)c1c2c(nc3ccccc13)/C(=C/c1ccco1)CC2)NC1CCCC1,?,13µM*,.,?,25µM*,8.9µM*,?,.,.,GCN5L2 inh-2=7.3*
C=C[C@]1(C)C=C2CC[C@H]3[C@@](C)(CCC[C@@]3(C)C(=O)O)[C@@H]2CC1,.,-12%,0%,-11%,.,.,.,.,.,

# Compound activity from PubChem.
